High-throughput results from PubChem BioAssay.
TexasRed fluor = Total Fluorescence Counterscreen for Inhibitors of the Interaction of Thyroid Hormone Receptor and Steroid Receptor Coregulator 2. Potency, µM (top dose mostly 106 µM), inactives show top-dose fluorescence change, negative = quenching. hit rate 0.29% among 280,000. TRb/SRC2 Texas Red total fluorescence interference; active = well fitted curve in either direction with a large enough effect; inconclusive = small, poorly fitted or top-dose-only effect
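Flags fluorescent or light-absorbing compounds by total fluorescence, S + 2P, at 555 nm excitation and 632 nm emission. Mixture: 20 nM Texas Red SRC2 peptide, 0.6 uM human TRb LBD, 1 uM T3, 5% DMSO; compound exposure 5 h at ambient temperature.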
Tau fluor cs = Counterscreen qHTS for Inhibitors of Tau Fibril Formation, Fluorescence Polarization; tau K18 P301L Alexa594 fluorescence, heparin fibrillization; Potency, µM (highest dose often 57.7 µM), without a hit: at the top dose activity change, negative = decrease; hit rate 0.93% among 280,000; AID 1463, 2008; note: nearly all actives have a fitted effect of over 55% in size
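Human tau K18 P301L (15 uM unlabeled, 0.24 uM Alexa 594-labeled) in 100 mM sodium acetate pH 7 with 20 uM heparin, 6 hr at 37 C. ThT 30 uM added, 1 hr ambient; Alexa 594 FP and total fluorescence read at 555/632 nm.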
Tau ThT inhib = qHTS for Inhibitors of Tau Fibril Formation, Thioflavin T Binding. recombinant tau K18 P301L, heparin-induced fibrillization, ThT fluorescence. Potency, µM (titrated, usually from 57.4 µM), for inactives: at the highest dose activity, negative = inhibition, usual class: inhibitors. hit rate 2.1% among 270,000; note: nearly all actives have a fitted effect of over 55% in size
Target sequence (P10636 561-689 P618L limits assumed): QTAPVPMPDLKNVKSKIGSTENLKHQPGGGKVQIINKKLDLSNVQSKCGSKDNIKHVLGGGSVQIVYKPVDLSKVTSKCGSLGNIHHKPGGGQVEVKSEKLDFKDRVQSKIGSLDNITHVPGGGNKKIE
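Fibril formation assay: tau K18 P301L at 15 uM with trace Alexa 594 label, heparin inducer 20 uM, pH 7 sodium acetate buffer, 37 C for 6 hr; endpoint ThT signal.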
Tau FP inhib = qHTS for Inhibitors of Tau Fibril Formation, Fluorescence Polarization; AID 1468, 2008; K18 P301L tau heparin fibrillization, Alexa594 FP, 6 h; hit rate 0.39% among 280,000; Microtubule-associated protein tau (Homo sapiens), P10636; Potency, µM (series often up to 57.7 µM), inactives show top-dose activity, negative = inhibition, usual class: inhibitors; note: nearly all actives have a fitted effect of over 55% in size
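FP of Alexa 594-tau after heparin (20 uM) induction. Substrate: human K18 P301L, 15 uM unlabeled, 0.24 uM labeled. Buffer 100 mM sodium acetate pH 7. 6 hr, 37 C.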
TRb-SRC2 inh = qHTS for Inhibitors of the Interaction of Thyroid Hormone Receptor and Steroid Receptor Coregulator 2; Thyroid hormone receptor beta (Homo sapiens), P10828; TRbeta-SRC2 peptide binding, fluorescence polarization; receptor liganded with 1 µM T3; Potency, µM (highest dose often 106 µM), without a hit: at the top dose activity change, negative = inhibition, most hits filed as inhibitors; hit rate 0.065% among 280,000; AID 1469, 2008;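 note: plate controls were bound peptide for no effect and peptide without receptor for full effect; nearly all actives have a fitted effect of over 50% in size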
Target sequence (P10828 whole entry, looked up): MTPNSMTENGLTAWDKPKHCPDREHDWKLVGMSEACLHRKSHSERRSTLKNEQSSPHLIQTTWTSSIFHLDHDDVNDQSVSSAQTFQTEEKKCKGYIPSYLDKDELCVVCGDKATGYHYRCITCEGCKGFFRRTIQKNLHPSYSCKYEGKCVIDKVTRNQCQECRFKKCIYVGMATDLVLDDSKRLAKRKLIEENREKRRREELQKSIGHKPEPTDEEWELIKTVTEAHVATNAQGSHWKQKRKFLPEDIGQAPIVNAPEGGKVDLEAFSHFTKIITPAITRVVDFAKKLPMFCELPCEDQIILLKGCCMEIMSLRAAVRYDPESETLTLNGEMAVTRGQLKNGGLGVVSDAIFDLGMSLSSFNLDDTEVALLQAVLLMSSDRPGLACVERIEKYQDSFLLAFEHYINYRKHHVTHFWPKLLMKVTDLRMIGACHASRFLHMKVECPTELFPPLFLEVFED
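TRb LBD 0.6 uM + Texas Red SRC2 peptide 20 nM, 1 uM T3, Tris buffer w/ 5% DMSO; compound pinned, 5 h RT; FP read ex 555/em 632; normalized to unbound and bound controls.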
Starred values were filed as active, the others as inactive; ? = inconclusive; nt = no result given; [ ] = remark or other dose. Compounds with a hit are over-represented: about 3% of the library has one in this group of screens. Unless noted, calls come from the whole dose curve; as a rule, active = well fitted curve in the direction sought with a large enough effect; inconclusive = small, poorly fitted or top-dose-only effect, or another doubt; inactive = no such curve, though single readings can be large; an effect the other way counts as inactive or inconclusive. Unless noted, % is set by controls: 0 for no effect and ±100 for the full control effect; potency is the fitted concentration of half-maximal effect.

SMILES | TexasRed fluor | Tau fluor cs | Tau ThT inhib | Tau FP inhib | TRb-SRC2 inh
Cc1noc(C)c1S(=O)(=O)N1CCCC(C(=O)Nc2ccc(C(C)C)cc2)C1 (stereo not given) | 0.8% | -21.2% | 1.0% | -1.8% | -6.5%
Cc1sc2ccc3sccc3c2[n+]1C | -0.3% | -24.4% | 25.1µM* | ? | -1.9%
NS(=O)(=O)c1ccc(O)c(NC(=O)c2ccc([N+](=O)[O-])o2)c1 | 0.4% | -17.8% | 25.1µM* | 17.8µM* | -7.9%
Cc1ccc2c(=O)cc(C(=O)Nc3ccc(S(=O)(=O)Nc4onc(C)c4C)cc3)oc2c1 | ? | -14.6% | -15.9% | 8.2% | 10.8%
Cc1noc(C)c1S(=O)(=O)N1CCc2nc(-c3ccccc3)c3c(c2C1)CO[C@@H](C)C3 | -23.2%[11.2 µM] | 2.4%[11.6 µM] | 3.8%[11.5 µM] | -2.3%[11.6 µM] | 8.8%[11.2 µM]
CN(C)C(=S)Nc1ccc2c(c1)OCO2 | 0.8% | -10.6% | ? | -13.4% | -4.5%
Cc1ccc(Nc2nnc(-c3ccc(C)c(S(=O)(=O)N4CCOCC4)c3)c3ccccc23)cc1 | -15.6% | -5.9% | 3.5% | -12.7% | -2.0%
COc1cc(/C=C/c2cc(OC(C)=O)c3ccccc3n2)c(OC(C)=O)c([N+](=O)[O-])c1 | -3.2% | 12.6µM*[quencher] | 3.16µM* | ? | -17.2%
COc1ccccc1NC(=O)c1sc2nc(-c3cc4cc(Cl)ccc4oc3=O)[nH]c(=O)c2c1C | 17.8µM*[quencher] | -1.0% | 6.8% | -7.3% | -11.0%
COC(=O)N1C2CC3(C)CC(=O)CC1(C)C3c1ccccc12 (stereo not given) | -1.2%[11.2 µM] | -14.7%[11.6 µM] | -5.3%[11.5 µM] | -0.6%[11.6 µM] | -7.0%[11.2 µM]
CC1=CC2=C(OC1N(C)C)c1cccc3cccc(c13)C2=O (stereo not given) | 20.9% | -28.9% | 20µM* | ? | 39.8µM*
CN(C)S(=O)(=O)c1ccc(Cl)c(C(=O)Nc2nc3ccccc3[nH]2)c1 | -2.2% | -2.9% | -0.5% | -1.8% | -0.7%
CCC1=NN2C(=N)/C(=C/c3c(C)nn(-c4ccccc4)c3Cl)C(=O)N=C2S1 | -1.9% | 10.6% | -11.9% | -3.1% | -2.8%
COc1ccc(CCNc2ncnc3onc(C)c23)c(OC)c1 | 4.5% | -8.3% | 2.9% | -1.1% | 1.6%
Cc1cccc(NS(=O)(=O)c2ccc3c(c2)[C@H]2C=CC[C@H]2[C@@H](c2ccc(F)cc2)N3)c1 | 8.4% | 5.62µM*[quencher] | ? | -7.9% | 16.2%
O=C(CNC(=O)c1ccc(F)cc1)OCc1cc(=O)n2nc(C3CC3)sc2n1 | -3.9% | -2.4% | -6.7% | -4.6% | 3.8%
Oc1ccc(/C=N/n2c(-c3ccco3)csc2=Nc2cccnc2)c(O)c1 | -3.6% | ? | ? | -2.0% | -5.2%
Cc1ccc(S(=O)(=O)Nc2cc3c(cc2NCc2ccccc2)n(C)c(=O)n3C)cc1 | -1.6% | ? | ? | ? | -5.3%
CC(C)(C)OC(=O)NCc1ccc(NC(=O)c2nc[nH]c2C(=O)N[C@@H](Cc2ccccc2)C(=O)OC(C)(C)C)cc1 | -3.5% | ? | ? | 8.91µM* | -3.3%
Cc1nn(-c2ccccc2)c(N)c1-c1ccccc1 | -0.6% | -1.6% | -5.5% | 8.2% | 0.7%
COc1cccc(NS(=O)(=O)c2ccc3c(c2)C2C=CCC2C(c2ccc(C(=O)O)cc2)N3)c1 (stereo not given) | -4.0% | 12.6µM*[quencher] | 14.1µM* | ? | 3.4%
Cc1cc(C)n2nc(N)c(N=Nc3ccccc3)c2n1 | -4.5% | -13.1% | 14.1µM* | 4.5% | -0.1%
Cc1cc(N2CCC(C(=O)Nc3ccc(F)cc3F)CC2)n2nc(C)c(-c3ccc(Cl)cc3)c2n1 | 1.5% | -12.5% | -2.2% | -6.1% | -5.5%
COc1ccc(-c2coc3cc(O)ccc3c2=O)c(O)c1O | -8.9% | 12.6µM*[quencher] | 10µM* | 15.8µM* | 5.0%
O=C1C2=CC[C@H]3C(=O)N(C[C@@H]4CCCO4)C(=O)[C@@H]3[C@@H]2[C@H](O)[C@@H]2O[C@H]12 | -1.0%[11.2 µM] | -29.9%[11.6 µM] | 3.16µM* | ? | -5.2%[11.2 µM]
SMILES | TexasRed fluor | Tau fluor cs | Tau ThT inhib | Tau FP inhib | TRb-SRC2 inh
N#Cc1c(N2CCN(c3ccc(F)cc3)CC2)nc(N)c2c(N)nc3c(c12)CC(=O)N3C1CC1 | -0.4% | 7.0% | 8.7% | 11.3% | -5.2%
Nc1c(C(=O)N/N=C/c2cccnc2)oc2nc(-c3ccccc3)cc(-c3ccco3)c12 | -4.1% | -15.4% | ? | 1.0% | 1.0%
Nc1c(-c2nc(-c3cccs3)no2)nnn1-c1cccc(Cl)c1 | -3.2% | -6.7% | -0.5% | -14.6% | 1.8%
CCCCCCCCCCCCN | -2.6%[201 µM] | nt | nt | nt | -0.1%[201 µM]
Nc1c(C(=O)c2ccc(Br)s2)oc2ccccc12 | -4.9% | ? | 10µM* | 12.9% | -4.0%
Oc1ccc(/C=N/Nc2nc(-c3ccc(Cl)cc3)cc(C(F)(F)F)n2)cc1 | -4.5% | 25.1µM*[quencher] | 17.8µM* | ? | 4.0%
Clc1ccc(NNc2ccnc3cc(Cl)ccc23)cc1 | -1.6% | ? | 3.16µM* | -8.5% | 3.8%
CC1=C(C(=O)Nc2ccc(Cl)cc2)C(c2ccc(C(F)(F)F)cc2)n2nnnc2N1 (stereo not given) | 0.8% | ? | -6.1% | 22.4µM* | -1.2%
CCCCCOc1ccc(/C=C/C(=O)Nc2sc(C)c(C)c2C(=O)OCC)cc1OC | 4.8% | -23.4% | 28.2µM* | ? | -10.2%
CN(C(=S)Nc1ccc(SC(F)F)cc1)c1ccc(O)cc1 | -15.0% | ? | 2.51µM* | ? | ?
Cn1nnnc1SCCCNCc1cccc(OCc2ccc(F)cc2)c1 | 0.891µM*[quencher] | -15.1% | -4.9% | -5.3% | -26.2%
COc1cccc(/C=N/n2c(-c3ccco3)nc3ccccc3c2=O)c1 | 1.9% | -19.2% | ? | -1.4% | -14.4%
CCOc1ccc(C(c2c(O)cc(C)n(CCOC)c2=O)N2CCC(C)CC2)cc1 (stereo not given) | -0.8% | 0.3% | ? | -2.8% | -3.3%
Cc1ccc(Nc2c(-c3ccccc3O)nc3cc(C)ccn23)cc1 | -2.1% | ? | ? | ? | -1.2%
O=C(O)CN(CCCN(CC(=O)O)CC(=O)O)CC(=O)O | -0.8%[201 µM] | nt | nt | nt | 0.8%[201 µM]
C=C1C(=O)O[C@@H]2C[C@@H](C)[C@@H]3C=CC(=O)[C@@]3(C)[C@@H](OC(C)=O)[C@H]12 | -3.1% | -19.7% | 3.98µM* | ? | -4.7%
CC(=O)c1cccc(NC(=O)CCc2nc3cccnc3n2Cc2cccs2)c1 | 7.4% | -25.3% | -11.2% | 7.9% | -5.2%
C=CC(=O)c1ccc(CCCCCC)cc1 | -19.6% | nt | nt | nt | -27.8%
O=C(Nn1c(O)c(C=C2N=c3ccccc3=N2)sc1=S)c1ccccc1 | 0.4% | 14.1µM*[quencher] | 14.1µM* | -1.8% | -2.3%
CCc1c(-c2ccccc2)nc2ccccc2c1C(=O)NCc1ccc(C)cc1 | -0.5% | -1.5% | -17.1% | 8.6% | -2.8%
